# Source: PubChem BioAssay AID1851 (National Center for Advancing Translational Sciences (NCATS), 2009)
# Among all 16,000 compounds or so, about 2,600 (16%) were called active. Inconclusive results (about 20%) are left out. Not all results are given here. Values without a mark were called inactive. Calls follow the shape of the dose curve; as a rule, active = well fitted curve in the direction sought with a large enough effect; inconclusive = small, poorly fitted or top-dose-only effect, or effect the other way; inactive = no such curve, though single readings can be large or run the other way.
# Target: Cytochrome P450 2D6 (Homo sapiens) (UniProt P10635)
# Assay: Cytochrome panel assay with activity outcomes
# Conditions: recombinant CYP, pro-luciferin dealkylation, luminescence, p450-cyp2d6; series mostly up to 57.1 µM; activity, negative = inhibition: at the top concentration
# % is scaled to controls: 0 for no effect and ±100 for the full control effect.
# Chain of Cytochrome P450 2D6 (Homo sapiens) (P10635 whole entry, looked up): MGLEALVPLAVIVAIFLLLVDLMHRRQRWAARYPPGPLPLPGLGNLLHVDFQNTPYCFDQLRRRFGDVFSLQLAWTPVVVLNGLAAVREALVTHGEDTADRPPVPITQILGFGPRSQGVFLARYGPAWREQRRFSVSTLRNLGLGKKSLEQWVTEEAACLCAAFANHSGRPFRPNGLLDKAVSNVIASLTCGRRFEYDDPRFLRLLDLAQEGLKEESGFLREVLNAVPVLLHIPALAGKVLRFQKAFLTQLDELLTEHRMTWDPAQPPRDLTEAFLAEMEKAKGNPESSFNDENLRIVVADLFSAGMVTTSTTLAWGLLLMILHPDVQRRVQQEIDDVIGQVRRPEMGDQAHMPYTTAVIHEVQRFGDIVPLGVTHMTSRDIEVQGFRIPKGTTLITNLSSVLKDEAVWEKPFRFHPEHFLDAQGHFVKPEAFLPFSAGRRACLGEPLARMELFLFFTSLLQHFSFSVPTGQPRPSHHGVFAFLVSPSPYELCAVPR
Structure (SMILES),"activity, negative = inhibition",AC50
O=S1(=O)N[C@H]2CC[C@@H]3NS(=O)(=O)N[C@H]4CC[C@H](N1)N4S(=O)(=O)N23,12.7% [at 11.4 µM],
COc1ccc([N+](=O)[O-])cc1NC(=O)CC(C)c1ccccc1 (stereo not given),,11.2 µM (active)
CCc1ccc(N(C(=O)c2snc(C(N)=O)c2N)C(C(=O)NCCC(C)C)c2c[nH]c3ccccc23)cc1 (stereo not given),-29.2%,
NCCC(=O)O,18.6%,
COc1ccc(COc2ccsc2C(=O)Nc2ccc(Cl)c(Cl)c2)cc1,-13.6%,
C=CCNC(=O)c1csc(-c2ccccc2)n1,17.1%,
CCCC(=O)N1c2ccccc2C(N(C(C)=O)c2ccccc2)CC1C (stereo not given),-4.05%,
O=C(COC(=O)COc1ccccc1)Nc1ccc(OC(F)(F)F)cc1,11.3%,
Cc1ccc(-n2c3c(c(=O)[nH]c2=O)C(NS(=O)(=O)c2ccc(C)cc2)(C(F)(F)F)C(=O)N3)cc1 (stereo not given),-0.859%,
COC(=O)c1cc(C#N)c(NCc2ccc(Cl)cc2Cl)nc1C,3.04%,
CCOC(=O)C1=C(c2ccccc2)N=c2s/c(=C\c3cc(OC)c(OC)c(OC)c3)c(=O)n2C1c1cccs1 (stereo not given),24.8%,
N#CC(c1ccc(Cl)cc1)(c1ncc(C(F)(F)F)cc1Cl)N1CCOCC1 (stereo not given),5.48%,
CCc1ccc(NC(=O)CS(=O)CC(=O)NCCCc2ccccc2)cc1 (stereo not given),-22.8%,
COc1ccc(N2C(=O)c3ccccc3NC2c2ccc(OC)c(CSc3ccccn3)c2)cc1 (stereo not given),-10.2%,
Cc1cccc(-n2ncc3c(Nc4c(C)n(C)n(-c5ccccc5)c4=O)ncnc32)c1,3.47%,
Cn1c(=O)n(-c2ccc(Cl)cc2)c(=O)c2c3c(sc21)COC(C)(C)C3,7.91%,
Cc1ccc(COc2ccc(Br)cc2/C=N/O)cc1,,17.8 µM (active)
Cc1nc(-c2c(C(F)(F)F)noc2-c2ccc(O)cc2O)cs1,-24.6%,
O=C(c1ccc(Cl)cc1)N1CCN(c2cc(=O)[nH]nc2-c2ccccc2)CC1,6.15%,
COc1ccc2[nH]cc(CCNc3ncncc3-c3ccccc3C(F)(F)F)c2c1,,2 µM (active)
CCOc1cc2[nH]c(=S)n(CCCC(=O)NCc3ccco3)c(=O)c2cc1OCC,18.8%,
CC(=O)Nc1ccc(Nc2ncc([N+](=O)[O-])c(Nc3ccc(NC(C)=O)cc3)n2)cc1,-4.74%,
Cc1nc2cnc(N3CCN(C)CC3)nc2n(C)c1=O,12%,
CC(C)=CC(=O)Nc1nnc(C(C)C)s1,-2.19%,
COCCNC(=O)c1cn(Cc2c(F)cccc2Cl)nn1,11.7%,
Cn1cccc1C(=O)N1CCC2(CC1)CN(c1ccncc1)C2,-7.3%,
O=C(Nc1ccc2oc(=O)c(C(=O)O)cc2c1)Oc1ccccc1,-5.11% [at 11.4 µM],

Structure (SMILES),"activity, negative = inhibition",AC50
COc1ncc2nc(-c3cccs3)c(=O)n(-c3ccccc3)c2n1,1.35%,
OCCCCNCc1ccc(OCc2ccccc2Cl)cc1,,3.55 µM (active)
CC(=O)[C@H]1CC[C@@H]2[C@H]3CC=C4C[C@@H](O)CC[C@]4(C)[C@H]3CC[C@]12C,13.6% [at 25.6 µM],
CC1(O)CC(=O)N(c2ccccc2)O1 (stereo not given),0.119%,
CCC(CC)C(=O)NCCN1CCN(C(=O)C(CC)CC)CC1,-20.9%,
CC(C)(C)C(=O)OCc1cn(-c2ccc(Cl)cc2)nn1,-28.8%,
CNc1ncncc1-c1ccc(C(=O)N(C)C)cc1,-12.6%,
c1nc(NCCN2CCOCC2)c2cc(-c3ccc4c(c3)OCO4)ccc2n1,,7.94 µM (active)
O=C(CN1C(=O)c2ccccc2C1=O)NC1(C(=O)O)CCCC1,2.83% [at 11.4 µM],
CC[N+](CC)(CC)CCOc1ccc(/C=C\c2ccccc2)cc1,,7.94 µM (active)
c1cnc(Nc2nc(-c3ccc4ccccc4c3)cs2)nc1,-6.94%,
COc1ccc(/C=N/NC(=O)CCc2ccccc2)cc1O,-15.1%,
c1ccc(-c2nnc(SCc3nc4ccccc4[nH]3)n2Cc2ccco2)cc1,,6.31 µM (active)
CCOc1ccc2nc(C)cc(Nc3ccc4c(c3)OCCO4)c2c1,,1.58 µM (active)
CCCNC(=O)OC[C@@H]1O[C@H](CCO/N=C(\C)CCN2CCCc3nc(C)c(C)cc32)C=C[C@@H]1Oc1ccc(OC)cc1,-18.3% [at 11.4 µM],
N[C@H](C(=O)O)C1[C@H](C(=O)O)[C@H]1C(=O)O (stereo not given in full),,7.94 µM (active)
CC(C)CO/N=C1/C[C@@H](O)[C@@H](O)[C@@H]2[C@@H]3C(=O)N(C[C@@H]4CCCO4)C(=O)[C@H]3CC[C@@H]12,17.5% [at 11.4 µM],
CCOC(=O)c1sc(=S)n(-c2cccc(C(F)(F)F)c2)c1SC,11.7%,
COCC(=O)N1CCC2(CCCN(Cc3ccccc3OC)C2)CC1,12.4%,
COc1ccc(C2CC(=O)CC(=O)C2n2cncn2)cc1 (stereo not given),-1.52%,
CN1CCN(c2cc(-c3ccccc3C(F)(F)F)ncn2)CC1,-0.967%,
CSc1ccc(CNc2ccc(C)c(C)c2)cc1,,11.2 µM (active)
O=C(O)c1cc(C(=O)O)nc(C(=O)O)c1,0.571% [at 11.4 µM],
COc1ccc(-n2c(=O)c(C)nc3cncnc32)cc1,-4.11%,
Cn1cc(C(=O)N/N=C/C(Br)=C\c2ccccc2)ccc1=O,-26.6%,
CO[C@@H]1COC(=O)C/C=C\[C@@H](C)COC(=O)[C@H](Cc2ccccc2)NC(=O)C/C=C\[C@H]1C,-17% [at 11.4 µM],
CCOC(=O)c1c(N2C(=O)Nc3cc(Cl)c(Cl)cc3N2O)sc2c1CCCCC2,-5.85%,

Structure (SMILES),"activity, negative = inhibition",AC50
Cc1nc(SCc2cccc(Oc3ccccc3)c2)n[nH]1,,14.1 µM (active)
CNc1ncc(C(=O)c2ccccc2)s1,-7.9%,
O=C(O)c1ccccc1C(=O)Nc1cc2c(cc1Br)-c1ccccc1C2=O,16.7% [at 11.4 µM],
COc1ccc(C2/C(=C(/O)c3ccc(Cl)cc3)C(=O)C(=O)N2CCN2CCOCC2)c(OC)c1 (stereo not given),-38.4%,
CCN(CC)CCOC(=O)C(c1ccccc1)c1ccccc1,,5.01 µM (active)
O=C(c1ccco1)N1CCN(C(=O)C2(S(=O)(=O)c3ccc(Cl)cc3)CC2)CC1,-9.48%,
C#CCSc1n[nH]c(-c2ccco2)n1,-1.01% [at 11.4 µM],
COCCn1c(=O)[nH]c2cc(C(=O)N3CCN(c4ccccc4OC)CC3)ccc2c1=O,-8.01%,
O=C(Oc1oc(-c2ccco2)nc1C=Nc1ccc(Cl)cc1)c1ccco1,6.95%,
CN(C)CCCc1cc(C(=O)Nc2ccc(-c3ccncc3)cc2)ccc1O,,5.01 µM (active)
CC#CCCCC(=O)Nc1ccc(C(=O)O)cc1,14.3%,
COc1ccc2oc(-c3ccc(C)c(NC(=O)CSc4ccc(Cl)cc4)c3)nc2c1,,2.51 µM (active)
Cn1ncc(C#N)c1/N=C/N1CCCCCC1,3.27%,
CCCOc1ccc(C2C(=O)N(C3CCCCC3)CC(=O)N2C2CC2)cc1OC (stereo not given),-0.0714%,
COc1ccccc1-c1cncnc1N1CCN(C)CC1,,25.1 µM (active)
O=[N+]([O-])c1cccc(-c2nc(-c3ccncc3)no2)c1,-23.6%,
COc1ccc(C2C(C#N)=C(N)OC3=C2C(=O)CC(C)(C)C3)c([N+](=O)[O-])c1OC (stereo not given),-0.502%,
Cc1ccc(CNCC(O)(c2ccc(F)cc2)c2ccc(F)cc2)cc1,,1 µM (active)
COc1cc(OC)cc(C(=O)Nn2cc(C(=O)N3CCN(C)CC3)c3ccccc3c2=O)c1,-15.2%,
CCCCCC(=O)N1CC2(CC(c3cccc(NC(=O)c4ccccc4)c3)=NO2)C[C@@H]1C(N)=O (stereo not given in full),11.3%,
NC(=O)NC(=O)Nc1ccccc1Cl,-2.82%,
COc1ccc(N(CC(=O)O)N=O)cc1,8.99% [at 11.4 µM],
COc1ccc(/C=C(/NC(C)=O)C(=O)O)cc1,-28.3%,
CC1CCN(c2ccc(/C=N/n3nnnc3N)cc2[N+](=O)[O-])CC1,2.33%,
O=C(COc1ccc2ccccc2c1Br)NNC(=O)Nc1ccccc1,30.8%,
CC1CN(C(=S)NC(=O)c2ccc([N+](=O)[O-])cc2)CC(C)O1 (stereo not given),-6%,
COc1ccc(NC(=O)c2ccc(-n3cccn3)nc2)c(OC)c1,0.442%,

Structure (SMILES),"activity, negative = inhibition",AC50
COc1cc(Br)cc2cc(C(=O)NCC3CCCO3)c(=O)oc12 (stereo not given),-18.9%,
CN(Cc1n[nH]c(=S)n1C)S(=O)(=O)c1ccccc1,-5.55%,
Cc1cc(C)nc(SCc2nnc(SCC(N)=O)n2Cc2ccco2)n1,-5.05%,
O=C(O)[C@H](Cc1c[nH]c2ccccc12)N1C(=O)c2ccccc2C1=O,-2.59% [at 11.4 µM],
Cc1cc(NC(=O)CSc2nc3ccccc3c(=O)n2CCCC(=O)NCc2ccco2)n[nH]1,,15.8 µM (active)
CC(C)NCCOCCSc1ccc(Cl)cc1,,3.55 µM (active)
O=C(O)c1cc(-c2ccc(-c3ccc(-c4cc(C(=O)O)c5cc(Cl)ccc5n4)cc3)cc2)nc2ccc(Cl)cc12,16.7% [at 11.4 µM],
CCC(C)(C(=O)NC1CCCC1)N(C(=O)c1ccccn1)c1ccccc1 (stereo not given),0.576%,
O=C(CNC(=O)c1ccc([N+](=O)[O-])cc1)c1ccccc1,3.96%,
O=C(CCN1C(=O)C2C3C=CC(C3)C2C1=O)Nc1c(F)cccc1F (stereo not given),-4.03%,
C[n+]1cc(-c2ccccc2)n2c1CCCCC2,-26.8%,
COc1cccc(-c2nccc(NCc3ccccc3OC)n2)c1,,0.398 µM (active)
COc1ccc(C2C(C(=O)N3CCN(C)CC3)c3ccccc3C(=O)N2C2CCCCC2)cc1 (stereo not given),-5.85%,
c1cncc(-c2ccc3ncnc(NC4CCNCC4)c3c2)c1,-8.56%,
Cc1cc(C)n(-c2nc(NCC(C)O)c3c4c(sc3n2)COC(C)(C)C4)n1 (stereo not given),-1.92%,
Cc1nc2cncnc2n(Cc2ccccc2)c1=O,-16.4%,
COc1cccc(/C=N/NC(=O)CSc2nnc(C)n2-c2ccccc2)c1O,-8.6%,
CN1CCN(c2ncc3ncc(=O)n(CCC#N)c3n2)CC1,1.57%,
Cc1cc(OC(=O)c2cc(F)c(F)cc2Cl)nc(C)n1,0.508%,
Cc1ccccc1CN1C2=NCCN2C(=O)C2=C1CCN(Cc1ccccc1)C2,-16.1% [at 11.4 µM],
CN1CCN(C2=Cc3ccccc3Oc3ccc(Cl)cc32)CC1,,0.0398 µM (active)
COc1ccccc1C(c1nnnn1C(C)(C)C)N1CCCc2ccccc21 (stereo not given),3.94%,
O=C1C2=C(Nc3cc([N+](=O)[O-])ccc3N2)O[C@@H]1c1ccc([C@H]2OC3=C(Nc4ccc([N+](=O)[O-])cc4N3)C2=O)cc1,-7.54% [at 11.4 µM],
Nc1nc(-c2cc(-c3cccc4ccccc34)nc(N)n2)cc(-c2cccc3ccccc23)n1,-0.19% [at 11.4 µM],
